Molecules are shown by their SMILES. About 83,000 compounds went through this panel and 20% of them were active in at least one assay; those are over-represented in the sample as a whole.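 Method: cells in 96-well plates; compound added at one concentration; 48 h incubation; percent growth measured; values under 10 scored active.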 A number with no mark means an inactive call. Calls of active or inactive are those of the source.

What all share (assay): NCI-60 one-dose screen, 48 h (100 = growth as untreated, 0 = no growth, -100 = all killed)
Holding throughout (details): 10 µM unless noted

The subject of assay [1] is HCT-15 colon.
For assay [2], the system named is HT29 colon.
The test system of assay [3] is SNB-75 CNS.
Assay [4] deals with SNB-19 CNS.
The test system of assay [5] is U251 CNS.
Assay [6] deals with PC-3 prostate.
For assay [7], the system named is SK-MEL-5 melanoma.
Assay [8] deals with UACC-62 melanoma.
Assay [9] relates to LOX IMVI melanoma.
Assay [10] relates to SK-MEL-28 melanoma.
The test system of assay [11] is SK-MEL-2 melanoma.
Assay [12] concerns EKVX NSCLC.
Assay [13] relates to SN12C renal.
In assay [14] the test system is UO-31 renal.
The test system of assay [15] is ACHN renal.
For assay [16], the system named is A498 renal.
Assay [17] relates to CCRF-CEM leukemia.
Assay [18] relates to MOLT-4 leukemia.
The test system of assay [19] is SR leukemia.

In the case of `Nn1c(SCC(=O)Nc2ccc(Cl)cc2)nnc1-c1cc(F)c(Cl)cc1Cl`, the growth was 79.3% in assay [1]; 95% in [2]; 81.2% in assay [3]; 98% in [4]; 94.4% in assay [5]; 85.7% in [6]. The growth was 86.6% in [7]; 65.8% in assay [8]; 86% in assay [9]; 98.1% in assay [10]; 83.4% in [11]; 90.9% in assay [12]. For the same molecule, the growth was 97.8% in assay [13]; 69.9% in assay [14]; 87.2% in assay [15]; 65.2% in assay [16]; 92.8% in assay [17]; 80.4% in assay [18]. The growth in assay [19] was 56.5%.

For the molecule `COc1ccc(-c2nc(C#N)c(NCC(c3ccco3)N3CCCC3)o2)cc1` (stereo unspecified), the growth in [1] is 30.9%; in [2], 10.7%; in [3], 40.6%; in assay [4], 51.9%; in assay [5], 35.7%; in assay [6], 37%. Further, the growth in assay [7] was 24.6%; in [8], 47.2%; in [9], 41.4%; in [10] it was 61.7%; in assay [11], 53.3%; in assay [12], 54.2%. The growth in assay [13] was 49.5%; in [14], 51.5%; in assay [15], 43.9%; in [16] it was 42.6%; in assay [17] it was 18.4%; in assay [18], 29.7%. For the same molecule, the growth in [19] was 21.1%.

Take `CC(C)(C)c1nn(-c2ccccc2)c2c1COCN2Cc1ccc(Cl)cc1`: the growth in assay [1] is 96%; in assay [2], 65.7%; in [3] it was 95.1%; in assay [4], 92.4%; in assay [5], 90.3%; in assay [6], 63.6%. The growth is 82.2% in assay [7]; 72.8% in [8]; 85% in [9]; 100% in assay [10]; 94.1% in assay [11]; 98.8% in assay [12]. Moreover, the growth was 96.7% in assay [13]; 85.2% in [14]; 89.1% in assay [15]; 85.1% in assay [16]; 64.5% in assay [17]; 68.1% in assay [18]. Also, in [19], the growth is 47.2%.

With `CCOc1ccccc1C(=O)/C=C/c1cc2ccccc2[nH]c1=O`, the growth in assay [1] is -58.9% (active); in [2] it was -44.6% (active); in assay [3], 21%; in assay [4] it was -72.9% (active); in [5], -92.2% (active); in assay [6], 14.9%. In addition, the growth was -78.3% (active) in assay [7]; -65.3% (active) in assay [8]; -81.8% (active) in assay [9]; -3.66% (active) in assay [10]; 4.96% (active) in [11]; -1.6% (active) in [12]. Moreover, the growth in assay [13] was -20.9% (active); in [14], -97.7% (active); in assay [15] it was -5.01% (active); in assay [16], -14.7% (active); in assay [17], -0.719% (active); in assay [18], 5.16% (active). Also, the growth in assay [19] is 4% (active).

For `COc1ccc2nc3nc4ccc[nH]c4cc3c2c1`, the growth is 82.9% in assay [1]; 97.7% in assay [2]; 82.5% in assay [3]; 105% in assay [4]; 94.8% in assay [5]; 93.2% in assay [6]. Besides, the growth in assay [7] is 88.6%; in [8], 105%; in assay [9], 95.1%; in assay [10], 110%; in assay [11], 108%; in assay [12], 67.6%. Further, the growth is 89.7% in assay [13]; 61.5% in assay [14]; 76% in assay [15]; 94.4% in [16]; 97.5% in [17]; 93.6% in [18]. Besides, the growth in assay [19] is 43.6%.

As for `COc1cc(C2=NNC(c3ccc(N(C)C)cc3)C2)cc(OC)c1OC` (stereo unspecified), the growth was 30.9% in assay [1]; 6.34% (active) in assay [2]; 37.8% in assay [3]; 8.5% (active) in assay [4]; 28.8% in assay [5]; 29.3% in assay [6]. Also, the growth in [7] is -4.54% (active); in assay [8] it was 40.8%; in assay [9], 49.4%; in assay [10], 79.4%; in assay [11], 60.9%; in assay [12], 44.4%. The growth was 49.3% in assay [13]; 38.9% in assay [14]; 50.6% in assay [15]; -8.21% (active) in assay [16]; 17% in assay [17]; 37.1% in assay [18]. The growth in assay [19] is -5.74% (active).

As to `C=C(C)[C@@H]1CC[C@]2(C(=O)OCCOCCOCC[P+](c3ccccc3)(c3ccccc3)c3ccccc3)CC[C@]3(C)[C@H](CC[C@@H]4[C@@]5(C)CC[C@H](C)C(C)(C)[C@@H]5CC[C@]43C)[C@@H]12`, the growth was -86.7% (active) in assay [1]; -81.6% (active) in assay [2]; -90% (active) in assay [3]; -72.2% (active) in assay [4]; -83.5% (active) in assay [5]; -84.9% (active) in assay [6]. Also, the growth in assay [7] is -98% (active); in assay [8], -77.8% (active); in assay [9], -86.3% (active); in assay [10] it was -80% (active); in [11], -71.3% (active); in assay [12], -67.2% (active). The growth in assay [13] was -75.9% (active); in assay [14], -89.8% (active); in [15] it was -92.6% (active); in assay [16] it was -93.7% (active); in assay [18], -75.4% (active); in assay [19], -56.8% (active).

As for `COC(=O)/C=C1\SC(=Nc2cccc(OC)c2)N(CCc2c[nH]c3ccccc23)C1=O`, the growth is 39.9% in [1]; 12.2% in assay [2]; 85% in [3]; 72.9% in [4]; 53.9% in assay [5]; 40.1% in assay [6]. Besides, the growth in assay [7] is 77.2%; in assay [8] it was 44.1%; in [9], 49.3%; in [10], 89.6%; in [11], 60.8%; in assay [12], 76.1%. The growth in assay [13] is 64.4%; in assay [14], 76.3%; in assay [15] it was 78.4%; in [16], 90.1%; in [17] it was 24.7%; in assay [18], 2.83% (active). The growth in assay [19] is 12%.

Source of the values: PubChem BioAssay (NCI).
